Sampled rows, rich in hits. Any-hit rate of the full collection: about 28%.
CYP2C9 act = CYP2C9 (human) activation. P11712. recombinant CYP2C9, luciferin-H conversion, luminescence; active compounds read high; factor 1 = untreated enzyme, 0 = blocked. activation factor at 5 µM. hit rate 1.4% among 96,000. AID 1024;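 active = activation factor of 2 or more for CYP2C9 at a 5 µM dose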
Target sequence (P11712 whole entry, looked up): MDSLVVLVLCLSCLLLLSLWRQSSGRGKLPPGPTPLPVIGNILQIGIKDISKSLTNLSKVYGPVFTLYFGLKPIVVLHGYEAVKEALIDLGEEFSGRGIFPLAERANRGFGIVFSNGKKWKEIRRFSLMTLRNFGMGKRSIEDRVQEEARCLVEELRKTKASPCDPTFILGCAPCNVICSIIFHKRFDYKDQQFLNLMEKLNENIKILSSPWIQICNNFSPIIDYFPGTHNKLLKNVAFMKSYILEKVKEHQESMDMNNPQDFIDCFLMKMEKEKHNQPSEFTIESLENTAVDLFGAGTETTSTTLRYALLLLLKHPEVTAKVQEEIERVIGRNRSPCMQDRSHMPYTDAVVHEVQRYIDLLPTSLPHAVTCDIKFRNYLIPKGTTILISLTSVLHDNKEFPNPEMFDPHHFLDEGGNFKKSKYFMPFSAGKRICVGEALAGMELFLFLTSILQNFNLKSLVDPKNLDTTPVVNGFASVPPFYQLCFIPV
CYP2C19 inh = inhibitors of human CYP2C19; hit rate 21% among 96,000; P33261; CYP2C19 Supersomes, luciferin-H EGE luminescence, 30 min; inhibition, % at 5 µM;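 active = CYP2C19 inhibition above a set limit at 5 µM in the primary screen, cut at about 50% in these data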
hDAT+cocaine = changed human dopamine transporter uptake under cocaine IC80. Q01959. LLC-PK1 hDAT cells, [14C]-dopamine uptake with cocaine IC80; actives deviate in either direction. B-score at 10 µM. hit rate 1.3% among 110,000;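 active = Z score or B-score, a plate-position-corrected score, falls beyond the plate's 99.7% confidence bounds, in either direction; inactive = both scores lie inside the 99.7% bounds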
D1 allo mod = allosterically modulates the human D1 dopamine receptor | HEK293 D1, CRE-luciferase, dopamine EC30 potentiation; actives deviate in either direction | B-score at 10 µM | hit rate 5.9% among 58,000;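 active = luminescence count or its row- and column-corrected plate score outside the 99.7% band of the plate's sample wells, on either side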
CYP2C19 activ = activators of human cytochrome P450 2C19; recombinant CYP2C19, luciferin-H EGE luminescence; active compounds read high; 0 = fully inhibited enzyme, 1 = untreated enzyme; activation factor at 5 µM; 96,000 tested, under 10 active;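 active = activation factor of at least 2 at 5 µM in the primary screen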
CYP2C9 inh = human CYP2C9 inhibition | P11712 | CYP2C9 Supersomes, luciferin-H conversion, luminescence | inhibition, % at 5 µM | hit rate 20% among 96,000;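 active = blocking of liver enzyme CYP2C9 beyond about 50% at 5 µM, limit read from the data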
A number is an active result; – = inactive; · = not tested or not shown.

SMILES | CYP2C9 act | CYP2C19 inh | hDAT+cocaine | D1 allo mod | CYP2C19 activ | CYP2C9 inh
O=C(c1ccc(Cl)cc1)c1cn[nH]c1-c1ccccc1O | – | 95 | – | · | – | 86
CCn1c(-c2cccc(Br)c2)n[nH]c1=S | – | 76 | – | – | – | –
CC(C)Oc1snc(Cl)c1C(N)=O | – | – | · | · | – | –
COc1cc(O)oc1C=Nc1ccc(C(F)(F)F)cc1 | – | – | – | · | – | –
COc1cccc(/C=N/Nc2nc(Nc3ccccc3)nc(-n3nc(C)cc3C)n2)c1O | – | 68 | – | · | – | 79
Cc1ccc(C(=O)c2ccc([N+](=O)[O-])cc2)c(C)c1 | – | 82 | – | · | – | 60
CCn1c(C)nc2cc(S(=O)(=O)C(F)(F)F)ccc21 | · | · | – | · | · | ·
c1ccc(-c2nnc3sc(Cc4cccs4)nn23)cc1 | · | · | – | · | · | ·
C/C(=C\c1ccccc1)C(=O)NC1CCSC1=O (stereo not drawn) | – | – | – | · | – | –
CCOc1ccc(NC(=O)C2CCN(S(=O)(=O)c3cccnc3)CC2)cc1 | – | – | – | · | – | –
CC(C)(C)CC(C)(C)Nc1c(-c2ccc(O)cc2)nc2cnccn12 | · | · | – | · | · | ·
COc1ccc(S(=O)(=O)NCCSCc2ccco2)cc1 | – | 88.8 | – | – | – | –
Cn1c(SCc2nn[nH]n2)nc2c1c(=O)n(Cc1ccccc1Cl)c(=O)n2C | – | – | – | – | – | 55
CCn1c(=O)c(NC(=O)c2ccccc2)c2n(c1=S)CCCCC2 | – | – | – | · | – | 54.5
CCc1ccc(NC(=O)N(C2CCC(C)CC2)C2CCN(C(C)=O)CC2)cc1 (stereo not drawn) | – | – | – | – | – | –
O=C(C1COc2ccccc2O1)N1CCN(c2ccccc2)CC1 (stereo not drawn) | – | 85 | – | – | – | 75
CCCn1c2ccc(/C(C)=N\O)cc2c2cc(/C(C)=N/O)ccc21 | – | – | – | · | – | –
Fc1ccccc1OCCCN1CCOCC1 | – | – | – | – | – | –
CCOP(=O)(OCC)C(C#N)=C1SCN(c2ccc(Cl)cc2)CS1 | – | – | – | · | – | 61
COC(=O)CSc1nnc(C2COc3ccccc3O2)n1-c1ccccc1 (stereo not drawn) | – | 58 | – | – | – | –
CCOC(=O)C1C(=O)CC(C)(O)C(C(=O)OCC)C1c1ccc(OCC)cc1 (stereo not drawn) | – | – | – | – | – | –
Cn1c(Cc2cccc3ccccc23)nnc1SCC(=O)N1CCN(c2ccccc2)CC1 | – | – | – | · | – | –
COc1ccc(C(C)=O)cc1COC(=O)c1cnc(C)cn1 | – | – | – | – | – | –
CCc1ccc(NC(=O)CCn2ccnc2C)cc1 | – | 83 | – | · | – | 68
O=C(CN(C1CCCCC1)S(=O)(=O)c1ccccc1)NCc1cccnc1 | · | · | – | – | · | ·
SMILES | CYP2C9 act | CYP2C19 inh | hDAT+cocaine | D1 allo mod | CYP2C19 activ | CYP2C9 inh
CC(C)(C)c1ccc(C(=O)N/N=C/c2cccc(Cl)c2)cc1 | – | 76 | – | · | – | –
Cc1ccc2occ(C(c3nnnn3Cc3ccccc3)N3CCOCC3)c(=O)c2c1 (stereo not drawn) | – | – | – | – | – | –
CCN(CC)S(=O)(=O)c1cc(C(=O)Nc2nncs2)c(Cl)cc1Cl | – | – | – | – | – | –
O=C(C1CCN(S(=O)(=O)c2ccc3ccccc3c2)CC1)N1CCN(c2ncccn2)CC1 | – | 71 | – | – | – | –
O=C(Cc1coc2ccc3ccccc3c12)N1CCCC1 | – | – | – | – | – | –
COc1ccc(CNc2nc3nc4c(c(=O)n3[nH]2)CCC4)cc1 | – | – | – | · | – | –
CC(=O)c1c(C)[nH]c(C(=O)CSc2nnc(-c3ccc(Cl)cc3)n2CC2CCCO2)c1C (stereo not drawn) | – | – | – | · | – | –
CC(C)(C)c1ccc(S(=O)(=O)N2CCCCC2C(=O)NCc2ccccn2)cc1 (stereo not drawn) | – | 63.1 | – | – | – | –
CCC(C)[C@H](NC(=O)N1CCN(c2cccc(C(F)(F)F)c2)CC1)C(=O)OC (stereo partly drawn) | – | – | 3.2 | · | – | –
CC(O)c1nc2ccccc2n1Cc1nnc(-c2ccc(Cl)cc2)o1 (stereo not drawn) | – | 66 | – | -4.6 | – | –
CCN(CC)c1cccc(OCC(=O)N(C)CCC#N)c1 | – | – | – | · | – | –
CCOC(=O)Nc1sc2c(c1C#N)CCCC2 | – | – | – | · | – | –
CCOC(=O)Cc1csc(NS(C)(=O)=O)n1 | – | – | – | · | – | –
O=C(O)C1NCCc2ccccc21 (stereo not drawn) | – | – | – | – | – | 74.0
COc1ccc(S(=O)(=O)Nc2ccccc2C(F)(F)F)cc1 | – | 78.2 | – | – | – | –
Cn1c(Cc2ccccc2)nnc1SCC(=O)c1cccs1 | – | 95 | – | · | – | –
Cc1ccc2nc(Nc3ccc4[nH]c(=O)[nH]c4c3)c(-n3nc(C)cc3C)nc2c1 | – | – | – | – | – | –
Cc1nc2cc(N3CCN(C)CC3)c(NC(=O)Cc3ccccc3)cc2c(=O)n1Cc1ccccc1 | – | 67 | – | -2.4 | – | 67
O=C(CCC1CCCC1)N1CCN(C2CCCC2)CC1 | – | 73.4 | – | – | – | –
C=CCN(C(=O)CNC(=O)c1ccco1)C(C(=O)NC1CCCCC1)c1ccccc1 (stereo not drawn) | – | 83 | – | – | – | 70
CCCn1c(O)c(CN2CCCCC2)c(C)c(C#N)c1=O | – | – | – | – | – | 63
COc1ccc(OCC(O)CNc2ccc(Br)cc2)cc1 (stereo not drawn) | – | 97 | – | – | – | 90
COc1ccc(NC(C)C(=O)N/N=C/c2ccccc2OCc2ccc(Br)cc2)cc1 (stereo not drawn) | – | – | – | · | – | 69.1
Cc1ccc(C(C(=O)NC2CCCCC2)N(CCC(C)C)C(=O)CNC(=O)c2ccco2)o1 (stereo not drawn) | – | 53 | – | – | – | –
COc1ccccc1OCCCn1c(=O)oc2ccc(C)cc21 | – | 56 | – | – | – | –
SMILES | CYP2C9 act | CYP2C19 inh | hDAT+cocaine | D1 allo mod | CYP2C19 activ | CYP2C9 inh
C=CCN(C(=O)CNC(=O)c1ccco1)C(C(=O)NC1CCCCC1)c1ccc(F)cc1 (stereo not drawn) | – | – | – | – | – | –
O=C(O/N=C1/CCSc2ccccc21)c1ccccc1 | – | – | – | · | – | –
Cc1cccc(NC(=O)Nc2ccc(C#N)cc2)n1 | – | – | – | -5.2 | – | –
COc1ccc(C(=O)Cn2nnc(-c3ccccc3F)n2)cc1 | – | 55 | – | – | – | –
O=C(COC(=O)CCc1ccc(S(=O)(=O)N2CCOCC2)cc1)Nc1ncc(C(F)(F)F)cc1Cl | – | – | – | · | – | 54.7
COc1ccccc1N(C)S(=O)(=O)c1ccc(C(=O)OCC(=O)NCc2ccco2)cc1 | – | – | – | · | – | 88

Screening data: PubChem BioAssay, several laboratories
